In PubChem BioAssay AID1578 (Sanford-Burnham Center for Chemical Genomics, 2009) one finds inhibition data, which are given here for 62 molecules.

The whole screen tested about 290,000 compounds, of which about 3,000 (1%) were called active. Only a selection was taken, and actives are over-represented in it overall. A number with no mark means an inactive call. Rule as the data show it: active = inhibition mostly above about 36% (no sharp cut-off); inactive = mostly below about 34%.

A short description of the experiment: NOD1 signaling inhibitors, primary screen, cell-based, luminescence, uHTS (AID 1578).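 Also: HEK-293T reporter cells stimulated with the NOD1 agonist gamma-tri-DAP.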 Particulars: NOD1-driven NF-kB luciferase reporter cells, at 4 µM, active compounds read high.
For `O=c1[nH]c(CSc2ncnc3sc(-c4ccccc4)cc23)nc2ccccc12`, the inhibition is 6.6%.
The same measure for `CCN(CC)C(=O)c1ccc(-c2nnc(Nc3ccc(C(=O)N(C)C)cc3)c3ccccc23)cc1`: 37.7%.
Regarding `COc1ccc(OC)c(NC(=O)NNC(=O)CCCOc2ccc(Cl)cc2C)c1`, the inhibition was -14%.
As to `CCOc1cc(C(=O)Nc2ccc([N+](=O)[O-])cn2)cc(OCC)c1OCC`, the inhibition is -21.2%.
As to `O=C(O)/C=C/C(=O)Nc1ccc(S(=O)(=O)Nc2nccs2)cc1`, the inhibition was -6.1%.
The same measure for `CCN1CCN(CC(=O)Nc2ccc(C)cc2C)C(=O)C1=O`: 29.5%; for `CC(C)c1ccccc1NC(=O)COC(=O)c1c2c(nc3ccccc13)CCN(Cc1ccccc1)C2`: 29.8%.
The same measure for `O=C(Nc1cccc(Cl)c1)c1cc(N=Nc2ccc([N+](=O)[O-])cc2Cl)ccc1O`: 95.3% (active).
The same measure for `CCCCNC(=O)Nc1c(C(=O)OCC)[nH]c2ccccc12`: -25.1%.
On to `CC(=O)c1cccc(OCC(O)CNCC2CCCCC2)c1` (configuration not stated), for which the inhibition was -5.6%.
The same measure for `COc1ccc(C(=O)NC2CC(C)(C)Cc3c2cnn3-c2ccccc2)cc1OC` (configuration not stated): 0.2%.
For `CCOC(=O)c1c(C)[nH]c(C2=NNC(=Nc3ccc(OCC)cc3)SC2)c1C`, the inhibition is -31.6%.
The same measure for `Cc1ccc(S(=O)(=O)N(CC(=O)N2CCC(C)CC2)c2ccccc2)cc1`: -4.7%.
The same measure for `CCCCNC(=O)CCC(=O)Nc1ccc2nc(N3CCCCC3)cc(C)c2c1`: -15.4%; for `Cc1ccc(S(=O)(=O)N(C)C)cc1NC(=O)CN1C(=O)NC2(CCCCCC2)C1=O`: -38.1%; for `CN1CCN(c2nc3ccccc3nc2C(C#N)S(=O)(=O)c2ccccc2)CC1` (configuration not stated): -5.2%.
The same measure for `CCc1ccc(C(=O)/C=C/Nc2ccc(S(=O)(=O)Nc3cnc4ccccc4n3)cc2)cc1`: 4%.
Take `CC1=C(C(=O)OCc2ccccc2)C(c2ccccc2Cl)NC(=O)N1CCCCCC(=O)O` (configuration not stated): the inhibition was 68.6% (active).
The same measure for `Cc1ccc(C)c(N2CCN(C(=O)CCNC(=O)Cn3ccc4ccccc4c3=O)CC2)c1`: 33%; for `N#Cc1c(C(F)(F)F)cc(-c2ccc(Cl)cc2)[nH]c1=O`: 54.2% (active); for `CCCCN(C)S(=O)(=O)c1cc2c3c(c1)CCC(=O)N3CCC2`: -4.1%.
Take `Fc1ccc(CSc2ncnc3nc[nH]c23)cc1`: the inhibition was -14.8%.
As to `O=C1c2ccccc2N2C(=O)c3ccccc3[C@H]2N1c1ccccc1`, the inhibition is -14.4%.
On to `COCCNC(=O)CCCCCN1C(=O)CCC1=O`, for which the inhibition is 48.6% (active).
The same measure for `Nc1ccc(Nc2ccccc2N)cc1`: 2.7%; for `Cc1cccc(C(=O)NC(=O)Nc2c(C)cc(C)nc2C)c1`: -46.9%.
On to `COc1ccccc1CN(Cc1nc2ccccc2c(=O)[nH]1)S(=O)(=O)c1ccc(C)cc1`, for which the inhibition was -16.5%.
The same measure for `O=S(=O)(O)c1ccc(N=NNc2ccc(Br)cc2)cc1`: -12.1%; for `Oc1ccccc1C1Nc2cccc3cccc(c23)N1`: 7.9%; for `COc1ccc(Cc2nc3ccc(C(=O)NC(C)c4cnn(C)c4)cc3o2)cc1` (configuration not stated): -4.3%.
Take `CCOC(=O)c1c(/N=C/N(C)C)sc(C=O)c1-c1ccccc1`: the inhibition is -24.2%.
Consider `O=C(NCc1cn2ccccc2n1)c1ccccc1`, for which the inhibition was -22.2%.
`CN1CCN(CCCNc2c(C=O)c(=O)[nH]c3ccccc23)CC1`: the inhibition is -5.5%.
The same measure for `Cc1ccc(S(=O)(=O)N2CCN(c3ccc([N+](=O)[O-])cn3)CC2)cc1`: -9.1%; for `COc1cc(CN2CCCC(N3CCN(c4ccc(F)cc4)CC3)C2)ccc1F` (configuration not stated): 61.4%; for `COc1ccc2nc(N3C(=O)CNC3=S)sc2c1`: -9.5%.
The same measure for `COc1cccc(NC(=O)c2ccccc2N2C(=O)C3C4C=CC(C5CC45)C3C2=O)c1` (configuration not stated): -54.1%.
Consider `CC1=C(C(=O)OCc2ccccc2)C(c2ccccc2OC(F)F)NC(=O)N1` (configuration not stated), for which the inhibition was 11.1%.
The same measure for `Cc1c(-c2ccccc2)sc2nc[nH]c(=S)c12`: -35.9%.
The same measure for `COCCN(C(=O)C(=O)NC1CCCC1)C(C(=O)NC1CCCC1)c1ccccc1F` (configuration not stated): -25.2%; for `CC1=C(C(=O)N2CCOCC2)C(c2ccc(-c3ccccc3)cc2)NC(=S)N1` (configuration not stated): -25.1%.
The same measure for `CCN1C(=O)/C(=C/N(C(C)=O)c2ccccc2)N(c2ccccc2)C1=S`: 11.4%; for `COC(=O)c1ccc(NC(=O)CCN2C(=O)CSC2=O)cc1`: -44.1%.
For `O=C(CN(Cc1ccco1)C(=O)CNS(=O)(=O)c1ccc(F)cc1)NCCc1ccccc1`, the inhibition is -27.1%.
Regarding `Cc1cccc(C(=O)NC(=S)NCc2cccnc2)c1`, the inhibition is -31.1%.
In the case of `CC(C)(C)n1cc(S(=O)(=O)c2ccccc2)[nH]c1=O`, the inhibition was -26.3%.
The same measure for `C=CCc1cccc(/C=N/NC(=O)C(=O)Nc2ccc(C)cc2)c1O`: -24.6%.
The same measure for `Cc1c(O)ccc2c(CC(=O)N[C@@H](Cc3c[nH]c4ccccc34)C(=O)O)cc(=O)oc12`: -0.1%; for `FC(F)(F)c1cnc(NNC(=S)Nc2ccc(Cl)cc2)c(Cl)c1`: 104% (active); for `O=[N+]([O-])c1cccnc1N/N=C/c1ccccc1O`: -18.6%.
The same measure for `C=CCNC(=O)COc1ccc(Oc2ccccc2)cc1`: 52.1% (active); for `Cc1ccc(S(=O)(=O)CCc2nnc(NC(=O)C3CCCCC3)s2)cc1`: 1.5%; for `CNC(=S)NCCc1ccc(OC)c(OC)c1`: 24.7%.
As for `O=S(=O)(c1ccc(F)cc1)N1CCn2c(nc3ccccc32)C1`, the inhibition was -11.7%.
As to `Cc1oc(-c2cccc(F)c2)nc1CN1CCCCC1CCn1cccn1` (configuration not stated), the inhibition is -32%.
Regarding `CC(C)(C)c1cc(C(c2cccnc2)N2CCN(CCO)CC2)cc(C(C)(C)C)c1O` (configuration not stated), the inhibition is 67.2% (active).
The same measure for `Cc1ccc(C(C)C)c(OCC(=O)Nc2cccc(S(=O)(=O)NC3=NCCCCC3)c2)c1`: 53.3% (active); for `O=C(/C=C/Nc1ccc(Br)cc1F)c1ccccc1`: 27.6%.
The same measure for `Cc1cc(C)nc(N(C#N)S(=O)(=O)c2ccccc2)n1`: 9.1%; for `O=[N+]([O-])c1ccc(/C=C/c2ccc3ccccc3n2)cc1`: -12.9%.
The same measure for `CCN(CC)S(=O)(=O)c1cccc(NC(=O)COC(=O)CCC(=O)c2ccc(F)cc2)c1`: -40.1%; for `O=C(Nc1cccc(NC(=O)c2cccs2)c1)c1ccc(Br)o1`: -17.2%.
